This excerpt belongs to a sample that is enriched for hits.
ERG Ets-DNA blk: ERG Ets/DNA interaction inhibition; P11308; hit rate 0.028% among 370,000; fluorescence polarization, His-ERG Ets domain / labelled DNA; Potency, µM (titrated, usually from 76.9 µM), actives largely listed as inhibitors; AID 624246; active = well fitted inhibition curve with a large enough effect in the polarisation, with a control signal flat; inconclusive = small, poorly fitted or top-dose-only effect, or effect the other way, or a change in a side signal; inactive = no such curve, though single readings can be large or run the other way; the % refers to the polarisation;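 note: polarization taken with two DNA probes labelled with fluorescein and Texas red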
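His-tagged ERG Ets domain (1 uM in the protein solution; 300mM KCl, 50mM Tris-HCl, 1mM EDTA, 1mM DTT, pH 7.5) received compound, then a probe mix of 5 nM fluorescein-DNA and 100nM Texas-615-DNA. Fluorescence polarization was read for both dyes.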
RGS12 GoLoco inh: inhibitors of human Gai1-RGS12 GoLoco interaction (red fluorophore). P63096. Gai1:RGS12 GoLoco peptide FP, rhodamine, 10 min. Potency, µM (titrated, usually from 61.6 µM), actives largely listed as inhibitors. hit rate 0.44% among 230,000. AID 880; active = well fitted inhibition curve with a large enough effect, not every such curve was filed as active; inactive = no such curve, though single readings can be large or run the other way; note: nearly all actives have a fitted effect of over 30% in size
Menin-MLL FL inh: displaces fluorescein MLL peptide from human menin; Fluorescence polarization, fluorescein-MLL peptide displacement from menin; FP activity change, % at 61.4 µM; 290,000 tested, under 10 active; active = well fitted curve in the direction sought with a large enough effect in the polarisation, not every such curve was filed as active; inconclusive = small, poorly fitted or top-dose-only effect, or effect the other way, or a change in a side signal; inactive = no such curve, though single readings can be large or run the other way; the % refers to the polarisation
Menin-MLL TR inh: inhibitors of human menin-MLL interaction, mutant MLL peptide; O00255; Menin + Texas Red MLL mutant peptide, fluorescence polarization; Potency, µM (top dose mostly 61.6 µM), hits mostly inhibitors; hit rate 0.23% among 270,000; active = well fitted inhibition curve with a large enough effect in the polarisation, with a control signal flat, not every such curve was filed as active; inconclusive = small, poorly fitted or top-dose-only effect, or effect the other way, or a change in a side signal; inactive = no such curve, though single readings can be large or run the other way; the % refers to the polarisation
CXXC DNA block: inhibitors of human MLL CXXC domain-DNA interaction | Q03164 | MLL-CXXC / FITC-HOXA9 DNA fluorescence polarization | Potency, µM (top dose mostly 115 µM), hits mostly inhibitors | hit rate 0.037% among 290,000 | AID 2662; active = well fitted inhibition curve with a large enough effect in the polarisation, with a control signal flat, not every such curve was filed as active; inconclusive = small, poorly fitted or top-dose-only effect, or effect the other way, or a change in a side signal; inactive = no such curve, though single readings can be large or run the other way; the % refers to the polarisation
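Steps: dispense CXXC domain solution (7 uM) → pin compounds or unlabeled HOX-A9 DNA control → 5 min ambient → add FLSN-HOX-A9 solution (50 nM) → spin → 30 min ambient → fluorescence polarization. Tris pH 7.5/NaCl/DTT/BSA buffer.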
MLL CXXC Fl: disrupts human MLL CXXC domain binding to DNA; hit rate 70% among 200; Potency, µM (series often up to 345 µM), usual class: inhibitors; MLL CXXC-DNA binding, fluorescein FP; AID 624160; shares compounds with CXXC DNA block; note: nearly all actives have a fitted effect of over 80% in size
MLL CXXC TxRed: disrupts human MLL CXXC domain binding to DNA, Texas Red. MLL CXXC-DNA binding, Texas Red fluorescence polarization. AID 624161. Potency, µM (series often up to 345 µM), usual class: inhibitors. hit rate 40% among 200. shares compounds with CXXC DNA block; note: nearly all actives have a fitted effect of over 75% in size
MLL CXXC TRF: disrupts human MLL CXXC domain binding to DNA by HTRF; shares compounds with CXXC DNA block; MLL CXXC-DNA binding, HTRF, biochemical; Potency, µM (titrated, usually from 172 µM), usual class: inhibitors; hit rate 30% among 210; note: nearly all actives have a fitted effect of over 80% in size
A number is an active result; . = inactive; ? = inconclusive; / = no result shown; [ ] = another dose, or the depositor's remark. Unless noted, calls come from the whole dose curve; as a rule, active = well fitted inhibition curve with a large enough effect; inconclusive = small, poorly fitted or top-dose-only effect; inactive = no such curve, though single readings can be large or run the other way.

SMILES | ERG Ets-DNA blk | RGS12 GoLoco inh | Menin-MLL FL inh | Menin-MLL TR inh | CXXC DNA block | MLL CXXC Fl | MLL CXXC TxRed | MLL CXXC TRF
C1C[C@@H]2CN(CCCN3CCOCC3)[C@@H](C1)O2 | / | .[14.2 µM] | / | / | / | / | / | /
COc1ccc2c(c1OC)C(=O)OC2c1c(O)n(Cc2ccc(F)cc2)c(=O)[nH]c1=O (configuration not stated) | . | . | . | . | 12.6µM | 25.2µM | 113µM | 96.8µM
O=[N+]([O-])c1ccc(Cl)c([N+](=O)[O-])c1 | . | / | / | / | / | / | / | /
C=CC1CC=CCC1 (configuration not stated) | / | . | / | / | / | / | / | /
O=C(O)CCC(=O)NCCC1=c2ccccc2=N/C1=C\c1c(O)n(Cc2ccc(F)cc2)c(=S)[nH]c1=O | . | . | . | / | 20µM | 22.5µM | 56.5µM | 15.3µM
O=C(NCP(=O)(O)O)c1cccnc1 | / | .[14.2 µM] | / | / | / | / | / | /
CC[C@@H](CO)NC(=O)[C@@H]1C=C2c3cccc4[nH]cc(c34)C[C@H]2N(C)C1 | . | . | ? | . | / | . | . | .
CN1C(=O)C(c2ccc([N+](=O)[O-])cc2[N+](=O)[O-])C(=O)N(C)C1=O | . | / | . | . | 39.8µM | ? | ? | .
O=c1[nH]c(=O)n(Cc2ccc(F)cc2)c(O)c1C=NCc1cccnc1 | . | . | . | . | . | / | / | /

Compound activity: PubChem BioAssay, National Center for Advancing Translational Sciences (NCATS)
